Assay results published in PubChem BioAssay (NCI).
About 83,000 compounds went through this panel and 20% of them were active in at least one assay; those are over-represented in the sample as a whole.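 Cells were grown in 96-well plates and exposed to the test compound at a single concentration for 48 hours; results are reported as percent growth, with values below 10 considered active.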 Unmarked numbers belong to inactive results. Activity calls are given as the source filed them.

Tests used:
Assay in all cases: NCI-60 one-dose screen, 48 h (100 = growth as untreated, 0 = no growth, -100 = all killed)
Conditions in all cases: 10 µM unless noted
K-562 leukemia = tested on: K-562 leukemia
MALME-3M melanoma = tested on: MALME-3M melanoma
MDA-MB-231 breast = tested on: MDA-MB-231 breast
RXF 393 renal = tested on: RXF 393 renal
SF-268 CNS = tested on: SF-268 CNS
SF-295 CNS = tested on: SF-295 CNS
SF-539 CNS = tested on: SF-539 CNS
UACC-257 melanoma = tested on: UACC-257 melanoma
M14 melanoma = tested on: M14 melanoma
HCT-15 colon = tested on: HCT-15 colon
HT29 colon = tested on: HT29 colon
SNB-75 CNS = tested on: SNB-75 CNS
SNB-19 CNS = tested on: SNB-19 CNS
U251 CNS = tested on: U251 CNS
PC-3 prostate = tested on: PC-3 prostate
SK-MEL-5 melanoma = tested on: SK-MEL-5 melanoma
UACC-62 melanoma = tested on: UACC-62 melanoma
LOX IMVI melanoma = tested on: LOX IMVI melanoma
SK-MEL-28 melanoma = tested on: SK-MEL-28 melanoma
SK-MEL-2 melanoma = tested on: SK-MEL-2 melanoma

SMILES	growth (K-562 leukemia)	growth (MALME-3M melanoma)	growth (MDA-MB-231 breast)	growth (RXF 393 renal)	growth (SF-268 CNS)	growth (SF-295 CNS)	growth (SF-539 CNS)	growth (UACC-257 melanoma)	growth (M14 melanoma)	growth (HCT-15 colon)	growth (HT29 colon)	growth (SNB-75 CNS)	growth (SNB-19 CNS)	growth (U251 CNS)	growth (PC-3 prostate)	growth (SK-MEL-5 melanoma)	growth (UACC-62 melanoma)	growth (LOX IMVI melanoma)	growth (SK-MEL-28 melanoma)	growth (SK-MEL-2 melanoma)
[Cl][Ru].c1ccc(-c2cccc(-c3ccccn3)n2)nc1.c1ccc(-c2ccnc3c2ccc2c(-c4ccccc4)ccnc23)cc1	32.4%	2.72% (active)	32.3%	48.4%	28.5%	95.7%	15.3%	26.9%	71.1%	90.4%	21%	1.93% (active)	23.5%	31.7%	23.6%	73.1%	14.2%	37.4%	31.3%	-36.9% (active)
Nc1ncc(-c2ccc3ncnc(N4CCc5cc(F)c(Cl)cc54)c3c2)cc1CO	7.76% (active)	-25.8% (active)	17%	-26.6% (active)	8.31% (active)	-11.5% (active)	-17.8% (active)	9.34% (active)	-3.69% (active)	5.51% (active)	12.7%	-28.6% (active)	19.1%	18.8%	8.02% (active)	-72.4% (active)	-60.5% (active)	7.2% (active)	-4.29% (active)	-63.4% (active)
COc1ccc(-c2cc(C(=O)N=Nc3c(O)[nH]c4ccccc34)c3ccccc3n2)cc1OC	106%	95.6%	91.5%	101%	100%	95.7%	95.6%	98.2%	95.6%	96.9%	102%	92%	97.9%	95.3%	91.6%	97.3%	91.5%	105%	98.1%	107%
CC(C)(C)Nc1nc2c(OCCc3ccccc3)cccn2c1-c1ccccc1Cl	0.922% (active)	-32% (active)	-32.6% (active)	-43.6% (active)	22.9%	-56.8% (active)	-74.7% (active)	1.9% (active)	0.193% (active)	-72.1% (active)	-47.3% (active)	34.5%	18.4%	-44.7% (active)	-40% (active)	-92.5% (active)	-42.1% (active)	-96% (active)	0.829% (active)	-76.2% (active)
C[C@@H]1CN(c2ccc3ncc(C#Cc4cncc(C(=O)Nc5ccc(CN6CCN(C)CC6)c(C(F)(F)F)c5)c4)n3n2)C[C@H](C)O1	-11.8% (active)	-68.9% (active)	-24.9% (active)	-92.1% (active)	-60.3% (active)	0.595% (active)	-96.1% (active)	-19.1% (active)	-76.3% (active)	-17.2% (active)	-65.8% (active)	-79.3% (active)	-4.76% (active)	-97.9% (active)	0.777% (active)	-94.5% (active)	-65.9% (active)	-87.7% (active)	-89.5% (active)	-89.7% (active)
COc1ccc(/C=C/C(=O)c2ccc(NC(=O)CSc3nnc(-c4ccc5nc(-c6ccc(Cl)cc6)[nH]c5c4)o3)cc2)cc1	87.3%	93.5%	98.4%	107%	114%	100%	94.3%	110%	106%	94.9%	106%	98.5%	106%	96%	82.5%	89.7%	83.8%	6.79% (active)	113%	111%
O=C1Nc2ccc(Cl)cc2/C1=C/c1ccc(OCC(=O)c2ccc(Br)cc2)cc1	102%	84.5%	76.2%	114%	94%	99.9%	102%	100%	95.6%	99.2%	103%	75.7%	89.7%	98.3%	81.8%	96.9%	83.4%	108%	99.3%	113%
CS(=O)(=O)c1ccc(-c2nc3ccccn3c2/C=N/Nc2nc(-c3ccc(Cl)cc3)cs2)cc1	78.6%	127%	106%	98.8%	110%	98.8%	105%	107%	107%	94.2%	110%	120%	107%	108%	102%	91.7%	102%	122%	93.1%	102%
OC1CCN(CCCOc2c3ccc(Cl)cc3nc3c2oc2ccc(Cl)cc23)CC1	-51.7% (active)	-66.6% (active)	24.5%	-80.4% (active)	27.4%	17.8%	-74.1% (active)	-13.4% (active)	-93.8% (active)	-83% (active)	-86% (active)	14.9%	29.5%	-93.5% (active)	21%	-7.79% (active)	-68.4% (active)	-92.9% (active)	-84.5% (active)	50.6%
CCN(CC)c1ccc(C=O)c(OCc2cn(CC(=O)Nc3ccc(Cl)cc3)nn2)c1	51.7%	91.5%	80.4%	34.1%	84.6%	65.8%	75%	108%	87.7%	61.4%	73.2%	103%	69%	53.7%	56.2%	92.7%	58%	58.8%	92.7%	89.7%
CCOc1ccc([C@H]2C(C(=O)c3ccc(Cl)cc3)C3(N[C@@H]2c2ccccc2)C(=O)Nc2ccc(Br)cc23)cc1 (stereo not given in full)	14.2%	64.8%	11%	16.6%	28.9%	37.8%	48.8%	68.5%	37.6%	33.4%	-27.1% (active)	26.9%	47.6%	13.5%	13.8%	47.8%	51.4%	-36.2% (active)	75.2%	56.6%
Clc1ccc2oc3c(NCCCn4ccnc4)c4ccccc4nc3c2c1	4.86% (active)	57.1%	27.1%	23.9%	38.3%	30.2%	24.3%	78.3%	49.7%	13%	-35.2% (active)	42.1%	51%	11.6%	55.4%	78%	45.2%	-72.1% (active)	59%	110%
O=C1Nc2ccccc2Oc2ccc(S(=O)(=O)CC3CO3)cc21 (stereo not given)	18%	87.7%	48.4%	58.1%	80.2%	66.3%	69.7%	65%	57.5%	21.2%	58.8%	90.6%	96.9%	77.6%	62.3%	90%	67.6%	29.5%	64.1%	85.5%
O=C(NNc1nc2cc(F)ccc2n2c(CN3CC4(COC4)C3)ccc12)c1cnccn1	13.4%	19.5%	30.6%	39.2%	22.8%	14.3%	3.55% (active)	-8.36% (active)	-26.4% (active)	33.1%	28.6%	63.1%	29.4%	11.6%	38.9%	-20.3% (active)	5.57% (active)	19.1%	20.6%	49.7%
NS(=O)(=O)c1cccc(Nc2nc(SCC(=O)c3ccc(Cl)cc3)nc3ccccc23)c1	68.2%	66.4%	56%	72.2%	41.8%	71.8%	50.9%	95%	99.3%	88.8%	88.4%	33.6%	69.6%	46.4%	57.2%	73.5%	62.6%	28.7%	89%	77.3%
CCN1C(=S)N(CC)C2C1N=C(SC)N2/N=C/C=C/c1ccccc1[N+](=O)[O-] (stereo not given)	68.1%	93.8%	89.7%	115%	88.5%	90.4%	81.1%	109%	108%	79.2%	93.5%	82.2%	103%	96.5%	85%	96.2%	85.1%	116%	105%	123%
